Records with an inconclusive call do not appear. Where a call stands in place of a potency, no number is given. Calls of active or inactive are those of the source. The call rests on the fitted dose curve; in most records, active means well fitted inhibition curve with a large enough effect; inconclusive means small, poorly fitted or top-dose-only effect; inactive means no such curve, though single readings can be large or run the other way.
target: Polyunsaturated fatty acid lipoxygenase ALOX15B (Homo sapiens) (UniProt O15296); experiment: Confirmation qHTS Assay for Inhibitors of 15-hLO-2 (15-human lipoxygenase 2); settings: purified 15hLO-2, xylenol orange hydroperoxide absorbance; series mostly up to 57.1 µM
Procedure: Human lipoxygenase 15hLO-2 is a member of the closely related lipoxygenase family of enzymes which catalyze the site-specific oxidation of arachidonic acid to various hormone precursor molecules and as such is a candidate for drug development in a variety of disease areas, such as cancer and inflammation. Inhibition of 15hLO-2 activity was screened by utilizing arachidonic acid as a substrate. The extent of hydroperoxide product formation was measured by a secondary chromogenic reaction in which xylenol orange (XO, Sigma-Aldrich, cat. number 39,818-7) reacts with the ferric ions produced from the reaction between the hydroperoxide and ferrous ions. The Fe(III)-XO complex is characterized with red-shifted absorbance at 560 nm. A purified preparation of human 15hLO-2 was supplied by Professor Ted Holman, University of California, Santa Cruz. NIH Molecular Libraries Screening Centers Network [MLSCN] NIH Chemical Genomics Center [NCGC] MLSCN Grant: MH081283-01A1 PI Name: Holman, T.R., University of California, Santa Cruz
Assay Protocol: Buffer: 25 mM Hepes pH 7.5, 0.01% Triton X-100. Reagents/Controls: Buffer in columns 3 and 4 as negative control (no enzyme). Substrate solution: 45 uM arachidonic acid (Sigma-Aldrich, St. Louis, MO) final concentration dispensed throughout the plate. Enzyme: 50 nM 15hLO-2 final concentration in columns 1, 2, 5-48. Column 1 is neutral (100% activity). Column 2 contained pin-transferred titration of NDGA (nordihidroguaiaretic acid, Sigma-Aldrich, N 5023, top concentration 10 mM in DMSO, then 1:2 dilution in duplicate). (Dilution factor: 23 nL into 4 uL.) Chromogenic detection reagent (divalent iron/xylenol orange, Fe-XO): 200 uM xylenol orange plus 300 uM ferrous ammonium sulfate prepared freshly in 50 mM sulfuric acid. Assay Steps: Three uL of enzyme were dispensed to 1536-well Greiner black clear bottom plates. Compounds and controls (23 nL) were transferred via Kalypsys PinTool. The plates were incubated for 15 min at room temperature, and then 1 uL of substrate solution was added to start the reaction. After room temperature incubation for 90 minutes, 4 uL of Fe-XO solution was added to each well followed by a short spin (1000 rpm, 15 sec) and the plates were then incubated for 30 min. The absorbance at 405 and 573 nm were measured using ViewLux (Perkin-Elmer) High-throughput CCD imager and absorbance protocol settings. The 573-to-405 absorbance ratio was used to compute reaction progress.

Sequence of Polyunsaturated fatty acid lipoxygenase ALOX15B (Homo sapiens) (O15296 whole entry, looked up): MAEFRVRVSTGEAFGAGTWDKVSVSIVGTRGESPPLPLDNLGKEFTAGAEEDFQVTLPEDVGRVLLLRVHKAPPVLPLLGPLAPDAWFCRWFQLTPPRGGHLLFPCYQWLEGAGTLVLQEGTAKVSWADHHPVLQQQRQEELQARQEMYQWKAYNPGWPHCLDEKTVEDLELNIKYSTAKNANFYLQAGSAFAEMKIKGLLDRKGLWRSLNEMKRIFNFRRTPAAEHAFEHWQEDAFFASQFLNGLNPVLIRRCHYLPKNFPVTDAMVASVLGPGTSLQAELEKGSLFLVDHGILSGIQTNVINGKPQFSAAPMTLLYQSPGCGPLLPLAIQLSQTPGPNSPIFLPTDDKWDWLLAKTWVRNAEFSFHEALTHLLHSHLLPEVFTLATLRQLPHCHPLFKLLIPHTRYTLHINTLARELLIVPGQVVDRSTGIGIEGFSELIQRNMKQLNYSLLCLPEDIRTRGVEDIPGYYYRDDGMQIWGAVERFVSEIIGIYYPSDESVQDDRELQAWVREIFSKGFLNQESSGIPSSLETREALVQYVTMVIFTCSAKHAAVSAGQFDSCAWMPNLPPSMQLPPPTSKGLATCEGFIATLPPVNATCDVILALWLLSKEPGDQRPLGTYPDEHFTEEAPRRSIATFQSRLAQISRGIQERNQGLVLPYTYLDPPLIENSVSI

| Compound | Potency |
| --- | --- |
| Cc1noc(C)c1-c1nc(N(C)Cc2ccco2)c2ccccc2n1 | inactive |
| O=C(CC1C(=O)N(c2ccc(Cl)cc2)C(=S)N1CCc1ccncc1)Nc1ccc(F)cc1 (configuration not stated) | inactive |
| Cc1cc(Nc2nnnn2-c2ccccc2)n(-c2ccc(Cl)cc2)n1 | inactive |
| CN1CCN(C(c2cccnc2)c2ccc3cccnc3c2O)CC1 (configuration not stated) | inactive |
| COc1ccc(OC)c(NC(=O)NC2(C(F)(F)F)Oc3ccccc3O2)c1 | inactive |
| COC(=O)c1ccc(C(=S)N2CCOCC2)cc1 | inactive |
| CCOC(=O)c1c(NC(=O)CN2CCOCC2)sc2c1CCCC2 | inactive |
| Cc1ccc(OCC(=O)Nc2ccc(N3CCCC3)cc2)cc1C | inactive |
| COc1ccccc1CNc1ncncc1-c1ccoc1 | inactive |
| Cc1cccc(CNc2ncnc3ccc(-c4ccc5c(c4)OCO5)cc23)c1 | inactive |
| O=C(Nc1nnc(-c2ccco2)s1)C1CCCCC1 | 1000 nM (active) |
| COCCSc1ccccc1C(=O)NCc1ccco1 | inactive |
